Test results reported in PubChem BioAssay (NCATS).
Values joined by “and” are separate entries in the source; they are usually repeats but may differ in a detail not shown here. Identical values can stand only once. Results filed as inconclusive are left out. Entries that show only a call come without a potency. Unmarked numbers belong to inactive results. Active and inactive are the calls of the source. The call rests on the fitted dose curve; in most records, active means well fitted cell-killing curve with a large enough effect; inconclusive means small, poorly fitted or top-dose-only effect; inactive means flat fitted curve, though single readings scatter.

Experiment: qHTS of pediatric cancer cell lines to identify multiple opportunities for drug repurposing: Primary screen for Rh18 cells (AID 1347102); further: nearly all actives have a fitted effect of over 65% in size
Settings: Rh18 rhabdomyosarcoma viability, CellTiter-Glo luminescence, 48 h; series mostly up to 46 µM; activity change, negative = cytotoxic: at the top concentration
Procedure, shortened: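 Cells (500-1,000/well) in growth media were settled 5 h at 37 degrees C, then given compounds for 48 h. Viability was read as CellTiter-Glo luminescence. Primary runs used MIPE at 11 points (0.78 nM-46 µM) and NPC at 8 points (0.59 nM-46 µM); follow-ups used 11 points.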
Potency means the concentration at half of the fitted maximal effect.

SMILES	Potency	activity change, negative = cytotoxic
O=C(O)c1cn(C2CC2)c2cc(N3CCNCC3)c(F)cc2c1=O	inactive	–
OCc1ccc(-c2nn(Cc3ccccc3)c3ccccc23)o1	–	0.308%
COC(c1ccccc1)(c1ccccc1)[C@H](Oc1nc(C)cc(C)n1)C(=O)O	inactive	–
CN(C)c1ccc(C(=C2C=CC(=[N+](C)C)C=C2)c2ccc(N(C)C)cc2)cc1	750 nM (active) and 332 nM (active)	–
CN(CCOc1ccc(CC2SC(=O)NC2=O)cc1)c1ccccn1 (configuration not stated)	inactive	–
S=P(N1CC1)(N1CC1)N1CC1	inactive	–
CCc1c2c(nc3ccc(OC(=O)N4CCC(N5CCCCC5)CC4)cc13)-c1cc3c(c(=O)n1C2)COC(=O)[C@]3(O)CC	18.7 µM (active)	–
CCn1cc(C(=O)O)c(=O)c2cc(F)c(N3CCNCC3)nc21	inactive	–
C[C@@H]1CN(c2c(F)c(N)c3c(=O)c(C(=O)O)cn(C4CC4)c3c2F)C[C@H](C)N1	inactive	–
CO[C@@]12[C@H](COC(N)=O)C3=C(C(=O)C(C)=C(N)C3=O)N1C[C@@H]1N[C@@H]12	18.7 µM (active)	–
C#CCN[C@@H]1CCc2ccccc21	inactive	–
NCCCC(O)(P(=O)(O)O)P(=O)(O)O	inactive	–
O=C(O)c1cc(=O)[nH]c(=O)[nH]1	inactive	–
CCOC(=O)c1ccc(OC(=O)CCCCCN=C(N)N)cc1	inactive	–
Cc1oc(=O)oc1CN1CCN(c2cc3c(cc2F)c(=O)c(C(=O)O)c2n3C(C)S2)CC1 (configuration not stated)	inactive	–
O=C(N[C@H](CO)[C@H](O)c1ccc([N+](=O)[O-])cc1)C(Cl)Cl	inactive	–
NC(=O)c1cccc(N)c1	–	11.8%
O=C(O)CCn1c2c(c3ccccc31)C[C@H](NS(=O)(=O)c1ccc(F)cc1)CC2	inactive	–
N[C@@H](C(=O)N[C@@H]1C(=O)N2C(C(=O)O)=C(Cl)CS[C@H]12)c1ccccc1	inactive	–

SMILES	Potency	activity change, negative = cytotoxic
CC(C)NCC(O)c1ccc(NS(C)(=O)=O)cc1 (configuration not stated)	–	25.4%
COc1ccc2c(c1)c(CC(=O)OCC(=O)O)c(C)n2C(=O)c1ccc(Cl)cc1	inactive	–
CCCCc1oc2ccc(NS(C)(=O)=O)cc2c1C(=O)c1ccc(OCCCN(CCCC)CCCC)cc1	18.7 µM (active)	–
Cc1noc(NS(=O)(=O)c2ccc(N)cc2)c1C	inactive	–
Cc1ncc([N+](=O)[O-])n1CCO	inactive	–
CCN(C)C(=O)Oc1cccc([C@H](C)N(C)C)c1	inactive	–
CCN[C@H]1C[C@H](C)S(=O)(=O)c2sc(S(N)(=O)=O)cc21	inactive	–
NC(=O)N1c2ccccc2CC(=O)c2ccccc21	inactive	–
CCCCS(=N)(=O)CCC(N)C(=O)O (configuration not stated)	–	8.11%
COc1ccccc1OCC(O)COC(N)=O (configuration not stated)	inactive	–
Cc1onc(-c2ccccc2Cl)c1C(=O)N[C@@H]1C(=O)N2[C@@H]1SC(C)(C)[C@@H]2C(=O)O	inactive	–
CCN(CC)CCn1c(=O)c(Cc2ccc(OC)cc2)nc2ccccc21	–	4.33%
Cc1cccc(Nc2ccncc2S(=O)(=O)NC(=O)NC(C)C)c1	inactive	–
NC(N)=NC(N)=NCCc1ccccc1	–	-16.8%
O=P(O)(O)C(O)(Cc1cccnc1)P(=O)(O)O	inactive	–
COc1ncnc(NS(=O)(=O)c2ccc(N)cc2)c1OC	inactive	–
CC(C)C1CCC(C(=O)N[C@H](Cc2ccccc2)C(=O)O)CC1 (some centres not stated)	inactive	–
CCOCC(O)COc1ccc(NC(=O)CC[S+](C)C)cc1 (configuration not stated)	inactive	–
